The record followed here is PubChem BioAssay AID504834 (National Center for Advancing Translational Sciences (NCATS), 2011).

In all, about 320,000 compounds went through this assay and about 22,000 (6.9%) were called active. Roughly 27% stayed inconclusive and do not appear here. The list comes from a sample in which actives are over-represented; it also holds similar structures and randomly drawn compounds. Values without a mark were called inactive. The call rests on the fitted dose curve; in most records, active means well fitted inhibition curve with a large enough effect; inconclusive means small, poorly fitted or top-dose-only effect, or another doubt; inactive means no such curve, though single readings can be large or run the other way.
On the % scale 0 is the no-effect control and ±100 the full control effect; potency means the concentration at half of the fitted maximal effect.

The test can be described thus: Primary qHTS for delayed death inhibitors of the malarial parasite plastid, 96 hour incubation. Conditions: P. falciparum luciferase reporter growth; series mostly up to 28.7 µM; activity change, negative = inhibition: at the top concentration. In a few lines:
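Erythrocytes infected with luciferase-expressing P. falciparum were dispensed at 2% hematocrit and 0.05% parasitemia (final), then incubated with compounds 96 hours at 37 C in 5% CO2. Luminescence after detection reagent addition reported growth.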
Background: In qHTS, concentration-response curves come from the screen itself.
Regarding `COc1ccc(S(=O)(=O)NC(C)C)cc1C(=O)NC1CCCCC1`, the “activity change, negative = inhibition” value was -13.1%.

As to `COc1cccc(C(=O)NCCS(=O)(=O)NCC2CCCO2)c1` (stereo unspecified), the “activity change, negative = inhibition” value is -1.14%.

As to `Nc1nc(NCc2ccccc2)n(-c2ccccc2)n1`, the “activity change, negative = inhibition” value is 10.3%.

With `Cc1cc(C)c(S(=O)(=O)NCC2CCC(C(=O)NCc3ccc4c(c3)OCO4)CC2)c(C)c1` (stereo unspecified), the “activity change, negative = inhibition” value is -66.7%.

Turning to `Cc1nnc(NC(=O)Nc2ccc(Cl)c(Cl)c2)s1`, the “activity change, negative = inhibition” value is -59%.

As to `COc1ccc(/C=C2\SC(=S)N(CCC(=O)Nc3ccccn3)C2=O)cc1OC`, the “activity change, negative = inhibition” value is 79.2%.

Consider `CCOc1ccc(OCC(=O)OC(C)C(=O)NC2CCCCC2C)cc1` (stereo unspecified), for which the “activity change, negative = inhibition” value was -9.96%.

Take `CCOC(=O)CSc1nc2c(c(=O)n(Cc3ccccc3Cl)c(=O)n2C)n1C`: the “activity change, negative = inhibition” value is 12.3%.

For `Cc1ccc(-c2noc(-c3ccccc3C(=O)NCC3CCCO3)n2)cc1` (stereo unspecified), the “activity change, negative = inhibition” value is 23.6%.

In the case of `COC(=O)c1c(NC(=O)CCN2CCOCC2)sc2c1CCCC2`, the “activity change, negative = inhibition” value was 23.4%.

As to `COc1ccccc1NC(=O)CSc1nnc(CNC(=O)c2ccccc2F)o1`, the Potency is 1.65 µM (active).

With `Cc1cccc(N2CCN(S(=O)(=O)c3ccc(-c4cc(C)no4)s3)CC2C)c1` (stereo unspecified), the “activity change, negative = inhibition” value is 7.47%.

Take `Cc1ccc(NC(=O)CN2C(=O)NC(C)(c3ccc(Cl)cc3)C2=O)c(Br)c1` (stereo unspecified): the “activity change, negative = inhibition” value was 9.53%.

Take `O=C(N/N=C/c1coc2ccccc2c1=O)c1cc2ccccc2o1`: the “activity change, negative = inhibition” value was 1.51%.

With `COc1ccc(C2(C)NC(=O)N(CC(=O)c3ccc4c(c3)OCO4)C2=O)cc1` (stereo unspecified), the “activity change, negative = inhibition” value is 67.1%.

Consider `O=C(NNS(=O)(=O)c1ccc(Cl)cc1)C1CCN(Cc2ccccc2)CC1`, for which the “activity change, negative = inhibition” value is 85.3%.

Turning to `COc1ccc(C(=O)COC(=O)CNC(=O)c2cccs2)cc1Br`, the “activity change, negative = inhibition” value is -21.6%.

Turning to `Cc1ccc(S(=O)(=O)c2nc(NCCCn3ccnc3)sc2Cl)cc1`, the Potency is 6.57 µM (active).

With `COc1ccc(CCNC(=O)CCc2cn(C)c3ccccc23)c(OC)c1`, the “activity change, negative = inhibition” value was 23.6%.

Consider `COc1ccc(Cn2c(O)c(/C=C3/C=CC=N3)c(=O)[nH]c2=O)cc1`, for which the “activity change, negative = inhibition” value is 7.49%.

Consider `CC(C)(CNC(=O)c1ccc(Cl)c(S(=O)(=O)N2CCc3ccccc3C2)c1)N1CCOCC1`, for which the Potency is 7.38 µM (active).

In the case of `Cc1cccc(OCCC(=O)Nc2ccccc2C(N)=O)c1`, the “activity change, negative = inhibition” value is 34.7%.

On to `Cc1ccc(S(=O)(=O)NCCSC(C)(C)C)cc1`, for which the “activity change, negative = inhibition” value was 38.2%.

Regarding `CC1(C)O[C@@H]2[C@H](O1)[C@@H](COS(=O)(=O)O)O[C@H]2n1ccc(=O)[nH]c1=O`, the “activity change, negative = inhibition” value was 58.2%.

As for `CCOC(=O)c1c(CNCc2ccccc2F)c2sc(C)cc2n1C`, the “activity change, negative = inhibition” value is -9.14%.

For `CCOC(=O)c1c(NC(=O)c2ccc(N3CCOCC3)c([N+](=O)[O-])c2)sc(C)c1C`, the “activity change, negative = inhibition” value was 3.58%.

For `COc1cc(CNCc2ccc3c(c2)OCO3)c([N+](=O)[O-])cc1OC`, the “activity change, negative = inhibition” value is 3.58%.

As to `Cn1nccc1/C=N\NC(=O)c1ccc(Cl)cc1`, the “activity change, negative = inhibition” value was 17.8%.

On to `Brc1ccccc1C1Nc2cccc3cccc(c23)N1`, for which the “activity change, negative = inhibition” value was 0%.

For the molecule `COc1ccc(N2CCN(C(=O)C3CCN(C(=O)c4ccccc4Cl)CC3)CC2)cc1`, the “activity change, negative = inhibition” value was 26%.

Regarding `Cc1ccc(C(=O)OCC(=O)NC(=O)Cc2ccccc2)c(O)c1`, the “activity change, negative = inhibition” value is -1.22%.

As for `COC(=O)c1cnc(Nc2cc(C)ccc2OC)c2ccccc12`, the “activity change, negative = inhibition” value is -10.3%.

For the molecule `Cn1c(SCC(=O)Nc2nccs2)nnc1-c1cccnc1`, the “activity change, negative = inhibition” value was 1.62%.

Regarding `COc1ccc(CN2CCNC(=O)C2CC(=O)NCc2cn[nH]c2-c2ccccc2)c(F)c1` (stereo unspecified), the “activity change, negative = inhibition” value is 8.51%.

For the molecule `CN1CCN(C(=O)c2ccccc2NC(=O)COc2ccccc2Cl)CC1`, the “activity change, negative = inhibition” value is -4.76%.

On to `COc1ccc(NC(=O)CN(C)CC(=O)Nc2cccc(C(F)(F)F)c2)cc1`, for which the “activity change, negative = inhibition” value was -20.6%.

On to `COc1cc(C(=O)NN(CCC#N)C2=NS(=O)(=O)c3ccccc32)cc(OC)c1OC`, for which the “activity change, negative = inhibition” value is -9.76%.

`Cc1sc2ncn(CC(=O)NCCCC(=O)N3CCN(c4ccccc4F)CC3)c(=O)c2c1C`: the “activity change, negative = inhibition” value is -28.1%.

In the case of `COC(=O)c1c(C)oc(C)c1S(=O)(=O)NCc1ccc(Cl)cc1`, the “activity change, negative = inhibition” value is 5.34%.

On to `CCOC(=O)c1[nH]ncc1CN1CCCC(C(=O)c2ccc(OC)cc2C)C1` (stereo unspecified), for which the Potency is 8.28 µM (active).

In the case of `CC(C)C[C@H](NC(=O)N1CCn2c1nc1ccccc12)C(=O)NC1CC1`, the “activity change, negative = inhibition” value was 12.5%.

As to `Cc1cc(SCc2c(F)cccc2Cl)nc(=O)[nH]1`, the Potency is 11.7 µM (active).

Take `CC(C)Sc1ncnc2c1cnn2-c1ccccc1`: the “activity change, negative = inhibition” value was -5.57%.

For `O=C(CN1CCN(c2ccc(F)cc2)CC1)Nc1ccccc1`, the “activity change, negative = inhibition” value is -8.75%.

As for `CCOCCCNC(=O)c1cn(CC(C)C)c(=O)c2c1c1ccccc1n2C`, the “activity change, negative = inhibition” value was 0.401%.

Take `COC(=O)C1C(=O)c2c([nH]c(C(=O)OCCSC)c2C)CC1C` (stereo unspecified): the Potency was 3.7 µM (active).

With `[O-][N+]12CCCCC1CCCC2CO` (stereo unspecified), the “activity change, negative = inhibition” value is 2.61%.

Turning to `O=C(NCCCN1CCOCC1)c1cnn2c(-c3ccccc3)cc(-c3ccccc3)nc12`, the Potency was 9.28 µM (active).

Take `O=C(CC1N=C2c3ccccc3N=C(SCc3ccccc3Cl)N2C1=O)NCc1ccco1` (stereo unspecified): the “activity change, negative = inhibition” value is 74.9%.

`COc1ccc(N2CCC(N3CCN(C)C(CCO)C3)CC2)cc1` (stereo unspecified): the Potency was 14.7 µM (active).

Turning to `Fc1cccc(Cl)c1COc1ccc(-c2nnco2)cc1`, the “activity change, negative = inhibition” value is -3.53%.

As for `COc1ccccc1CSc1nc2ccccc2[nH]1`, the “activity change, negative = inhibition” value is -3.5%.

On to `COc1ccc(OC)c(NC(=O)CN(C)CCOc2ccc(Br)cc2)c1`, for which the “activity change, negative = inhibition” value was -21.8%.

For `COC(=O)CSc1nnc(NC(=O)CCc2ccccc2)s1`, the “activity change, negative = inhibition” value is 12.1%.

As for `CCOC(=O)c1sc(=NC(=O)c2ccc(Br)cc2)n(C)c1C`, the “activity change, negative = inhibition” value was 65.4%.

Turning to `COc1ccc(N2CCN(C(=O)Cn3cnc4sc(C)c(S(=O)(=O)N5CCOCC5)c4c3=O)CC2)cc1`, the “activity change, negative = inhibition” value was -2.58%.

With `CC1CCN(S(=O)(=O)c2ccc3c(c2)n(C)c(=O)n3C)CC1`, the “activity change, negative = inhibition” value is 39.9%.

`O=C(c1cc(-c2ccco2)nc2ccccc12)N(Cc1nnc(-c2ccc(Cl)cc2)o1)C1CC1`: the Potency was 2.08 µM (active).

With `O=C(Nc1ccccc1F)c1ccc(S(=O)(=O)N2CCCCCC2)cc1`, the “activity change, negative = inhibition” value was 1.93%.

On to `O=C(Nc1ccccc1C(=O)NCC1CCCO1)c1ccccc1F` (stereo unspecified), for which the “activity change, negative = inhibition” value was -21.2%.

In the case of `COc1ccc(NS(=O)(=O)c2ccc(N3CCN(CCO)CC3)c([N+](=O)[O-])c2)cc1`, the “activity change, negative = inhibition” value was -11.6%.

For `CCOc1ccc(CCNC(=O)Nc2ccccc2)cc1OCC`, the “activity change, negative = inhibition” value is 5.2%.

As to `O=C(N/N=C/c1ccc2c(c1)OCO2)c1ccc(Cn2cc([N+](=O)[O-])cn2)o1`, the “activity change, negative = inhibition” value is -6.78%.

For the molecule `COc1ccccc1CCNC(=O)C1CCN(C(=O)/C=C/c2ccccc2)CC1`, the “activity change, negative = inhibition” value is 118%.

For `COCCNC(=O)C(OC(=O)c1cccs1)c1ccc(F)cc1` (stereo unspecified), the Potency is 13.1 µM (active).

As for `COc1ccc(NC(=O)C(C)N2c3cccc4cccc(c34)S2(=O)=O)c(OC)c1` (stereo unspecified), the Potency was 2.94 µM (active).
